Data on 59 compounds can be found in PubChem BioAssay AID2796 (The Scripps Research Institute Molecular Screening Center, 2010).

About 8,000 (2.5%) of roughly 320,000 compounds were called active. Only a selection was taken, and actives are over-represented in it overall. Unmarked numbers belong to inactive results. Rule as the data show it: active = activation above about 47%; inactive = the rest.

The target in this experiment is Aryl hydrocarbon receptor (Homo sapiens) (UniProt P35869). The experiment in a line: AHR activators, primary screen, cell-based, luminescence, luciferase reporter, human (AID 2796).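 Also: 0% = vehicle wells and 100% = reference agonist.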 The settings on record: AHR-responsive luciferase reporter cells, at 5 µM, stronger effect = higher value.
Sequence of Aryl hydrocarbon receptor (Homo sapiens) (P35869 whole entry, looked up): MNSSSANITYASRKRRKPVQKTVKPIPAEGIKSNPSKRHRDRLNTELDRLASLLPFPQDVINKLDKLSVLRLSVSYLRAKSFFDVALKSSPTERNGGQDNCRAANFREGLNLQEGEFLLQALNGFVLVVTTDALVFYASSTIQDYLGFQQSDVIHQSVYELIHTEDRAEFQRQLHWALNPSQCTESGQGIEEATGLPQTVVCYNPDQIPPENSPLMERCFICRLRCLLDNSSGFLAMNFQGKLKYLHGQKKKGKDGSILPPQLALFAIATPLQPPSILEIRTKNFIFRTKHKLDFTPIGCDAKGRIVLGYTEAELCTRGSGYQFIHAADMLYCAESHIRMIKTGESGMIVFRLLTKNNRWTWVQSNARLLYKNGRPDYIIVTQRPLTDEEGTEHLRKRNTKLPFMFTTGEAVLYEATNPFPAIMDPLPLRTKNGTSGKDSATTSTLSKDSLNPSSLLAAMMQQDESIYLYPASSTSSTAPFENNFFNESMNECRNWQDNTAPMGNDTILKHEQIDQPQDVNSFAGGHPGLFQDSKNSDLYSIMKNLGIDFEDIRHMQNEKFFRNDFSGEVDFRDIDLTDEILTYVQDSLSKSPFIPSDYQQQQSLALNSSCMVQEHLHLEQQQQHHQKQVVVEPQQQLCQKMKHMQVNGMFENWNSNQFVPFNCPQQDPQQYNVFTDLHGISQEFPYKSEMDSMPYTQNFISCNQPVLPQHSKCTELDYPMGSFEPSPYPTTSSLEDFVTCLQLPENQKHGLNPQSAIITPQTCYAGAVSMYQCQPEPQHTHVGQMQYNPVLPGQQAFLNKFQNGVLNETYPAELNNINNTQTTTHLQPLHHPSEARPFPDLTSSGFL
For the compound `CCOc1cc2[nH]c(=S)n(CCN3CCCCC3C)c(=O)c2cc1OCC` (centres undefined), the activation is 7.8%.

For the compound `COCCCNc1nc2c(-c3cccc(C)c3)nnn2c2ccc(Cl)cc12`, the activation is 69.9% (active).

In the case of `CCSc1nc2c(c(=O)[nH]1)C(c1cccnc1)C(C(=O)OC(C)C)=C(C)N2` (centres undefined), the activation was 0.13%.

With `CC1CN/C(=C\C(=O)c2ccc(Br)cc2)C(=O)N1` (centres undefined), the activation was -14.4%.

On to `Brc1c(CSc2nncc3ccccc23)nc2ccccn12`, for which the activation is 48.9% (active).

Regarding `Nc1ccc(-c2nnc(-c3ccccc3)o2)cc1`, the activation is 3.02%.

Turning to `COc1ccc(NC(=O)c2oc3ccc(S(=O)(=O)N4CCOCC4)cc3c2C)cc1`, the activation is 10.4%.

With `CCc1cccc(C)c1NS(=O)(=O)c1cc(Br)cnc1N`, the activation was 3.17%.

On to `FC(F)(F)c1ccc(-n2cn[nH]c2=S)cc1`, for which the activation was -2.71%.

Turning to `CC(C)N(Cc1nnc(-c2ccccc2Br)o1)C(=O)c1cc(Cl)nc2ccccc12`, the activation is 18.6%.

In the case of `O=C(NC(=O)c1ccc(Cl)c(Cl)c1)OC1CCS(=O)(=O)C1` (centres undefined), the activation is 2.16%.

On to `CCOC(=O)c1ccc2[nH]c3c(c2c1)CCCC3NC=O` (centres undefined), for which the activation is 115% (active).

Take `FC(F)(F)C1CCCN(c2nsc3ccccc23)C1` (centres undefined): the activation is 16.6%.

Regarding `COc1ccc(/C=N/NC(=O)c2ccc3c(c2)OCCO3)c(OC)c1`, the activation was 2.32%.

With `CC(C)C[C@H](CO)Nc1nc(N(C)c2cccc(Cl)c2)c2ncn(C(C)C)c2n1`, the activation was 14.5%.

Consider `Cc1cc(C)nc(Nc2n[nH]c(-c3ccccc3N)n2)n1`, for which the activation was 67% (active).

Regarding `COc1cc(/C=N/N=C(\N)c2nonc2N)cc(OC)c1OC`, the activation is 91.3% (active).

In the case of `Nc1c(C(=O)NCc2ccccc2)sc2nc3c(cc12)C(=O)CCC3`, the activation was 2.82%.

For the compound `Cc1ccc(-n2nc3c(c2NC(=O)CCC2CCCCC2)CS(=O)C3)cc1` (centres undefined), the activation was 18.5%.

`C=CCN1C(=O)C2(OCCCO2)c2cccc(Cl)c21`: the activation was -2.96%.

On to `C/C(=N\NC(=O)C(N)=O)c1ccc2c(c1)OCCO2`, for which the activation was 3.27%.

Take `O=C(Nc1ccc(NC(=O)c2cccs2)cn1)c1ccco1`: the activation is -2.71%.

Regarding `Cc1nc2c(c(C)nn2-c2ccccc2)c(C)c1C`, the activation was 45.6%.

In the case of `Cc1cccc(/C=N/NC(=O)CNc2cccc3ccccc23)n1`, the activation is 46%.

As to `CCCNC(=O)COc1coc(CN2CCN(Cc3ccccc3)CC2)cc1=O`, the activation is 1.71%.

Regarding `CCOc1cc(/C=C(\C#N)c2nc(-c3cccs3)c(NC(C)=O)s2)ccc1O`, the activation is 8.05%.

As to `O=C(Nc1ccc(N2CCOCC2)nc1)c1c(F)cccc1F`, the activation is -5.89%.

With `N#C/C(=C1/CCCN1)c1ccccn1`, the activation was 0.38%.

On to `Fc1cccc(CSc2nnc3ccc(-c4ccncc4)nn23)c1`, for which the activation was 4.81%.

Turning to `COC(=O)c1cc(C(=O)OCC(=O)Nc2cc(C)on2)cc([N+](=O)[O-])c1`, the activation is 0.26%.

Regarding `COc1cc(NC(=O)C2CCN(c3cnccn3)CC2)cc(OC)c1`, the activation was 5.78%.

For the compound `C/C(=N\Nc1ncc(Cl)cc1Cl)c1ccc(S(=O)(=O)NCc2ccco2)cc1`, the activation was 29.9%.

`CCc1cc(C(=O)OC)c(NC(=O)CC2Sc3ccc(C(F)(F)F)cc3NC2=O)s1` (centres undefined): the activation was -1.22%.

For the compound `COc1cc(/C=N/Nc2nn3cnnc3c3ccccc23)cc(OC)c1OC`, the activation was 38.4%.

In the case of `C=CCn1cc(C(=O)NCc2ccc(Cl)cc2)c(=O)c2cc(S(=O)(=O)N(CC)CC)ccc21`, the activation was 11.3%.

As to `COc1cccc(CC(=O)Nc2ccc(-c3csc(C)n3)cc2)c1`, the activation is -4.95%.

`COc1ccccc1C(=O)Nc1ccc(NC(=O)c2ccco2)c(C)c1`: the activation was 40.4%.

Turning to `COc1ccccc1C(=O)COC(=O)COc1ccc(C#N)cc1`, the activation is -0.13%.

For `Cc1c(/C=N\NC(=O)c2cc3ccccc3o2)c2ccccc2n1C`, the activation is 26.2%.

Turning to `COc1ccc(S(=O)(=O)N2CCC(C(=O)N3CCCC3)CC2)cc1C`, the activation was -0.5%.

As for `CN(C)c1ccc(CNC2C3CC4CC(C3)CC2C4)cc1` (centres undefined), the activation is 1.86%.

Regarding `COc1ccc(/C=N/n2nnnc2N)cc1OC`, the activation was 9.89%.

As to `Cc1cccc(C)c1NC(=O)C1(C)c2cccc[n+]2CC(=O)N1Cc1cccs1` (centres undefined), the activation was 1.93%.

On to `COc1ccccc1C(=O)NC(=S)Nc1ccccc1N1CCCCC1`, for which the activation was 76.4% (active).

Regarding `COc1cccc(-n2cc(C(=O)O)c3ccccc3c2=O)c1`, the activation was -1.78%.

Take `Cn1c(=O)c2c(ncn2CC(COCc2ccccc2Cl)OCc2ccccc2Cl)n(C)c1=O` (centres undefined): the activation was 0.3%.

As for `O=C(Nc1ccc2c(c1)OCO2)c1sc2cc(Cl)ccc2c1Cl`, the activation is 33.1%.

For `CCn1c(=O)c([N+](=O)[O-])c(NCc2ccc3c(c2)OCO3)c2ccccc21`, the activation was 47.1% (active).

Regarding `CCc1ccc(-c2cc(C(=O)NN3CCN(C)CC3)c3ccccc3n2)cc1`, the activation was 30.5%.

With `CCOC(=O)N1CCC(N2Cc3cccc(C(=O)Nc4ccc(S(=O)(=O)N(CC)CC)cc4)c3C2=O)CC1`, the activation is -1.91%.

Regarding `CC(C)(C)c1ccc(SCCc2ccncc2)cc1`, the activation was 14.1%.

With `NC(=O)c1cc2ccccc2o/c1=N/NC(=O)c1cccc(F)c1`, the activation is 52.6% (active).

Turning to `Cc1ccc(S(=O)(=O)N(C)C)cc1NC(=O)CN1c2cccc3cccc(c23)S1(=O)=O`, the activation is 5.14%.

For the compound `CN=c1scc(-c2cc(OC)ccc2OC)n1/N=C/c1c(C)[nH]c2ccccc12`, the activation is -2.76%.

Turning to `Cc1ccc(S(=O)(=O)N2CCOCC2)cc1NC(=O)COC(=O)c1cnccn1`, the activation was 0.82%.

Turning to `Fc1ccc(-c2csc(-c3ccc(C4SCCS4)cc3)n2)cc1F`, the activation was 27.6%.

In the case of `Cc1ccc(C(=O)Nc2ccccc2-c2ccccc2)cc1S(=O)(=O)Nc1ccccc1`, the activation is 2.25%.

As for `Cc1nn(-c2ccccc2)nc1C(=O)OCC(=O)N1CCCCC1C` (centres undefined), the activation was 4.35%.

Turning to `COc1cccc(NC(=O)Nc2nnc(N3CCCCC3C)s2)c1` (centres undefined), the activation was 62.3% (active).
